Binding signal data for eight sequences are collected here from PMC7862700, “An all-to-all approach to the identification of sequence-specific readers for epigenetic DNA modifications on cytosine”.

Common to all, as to test: DAPPL (digital affinity profiling via proximity ligation, sequencing); 10 mM Tris-HCl pH 7.5, 50 mM NaCl, 1 mM DTT, 4% glycerol, room temperature, 30 min; GST-TFs on glutathione beads, 16-mer random dsDNA library, 0.1% formaldehyde crosslink after washing; high values mean tight binding
What all share (conditions): protein: recombinant; tags: N-terminal GST; dsDNA, one strand shown

One experiment deals with T1, FLI1 (Homo sapiens, UniProt Q01543 1-452).
T1 sequence: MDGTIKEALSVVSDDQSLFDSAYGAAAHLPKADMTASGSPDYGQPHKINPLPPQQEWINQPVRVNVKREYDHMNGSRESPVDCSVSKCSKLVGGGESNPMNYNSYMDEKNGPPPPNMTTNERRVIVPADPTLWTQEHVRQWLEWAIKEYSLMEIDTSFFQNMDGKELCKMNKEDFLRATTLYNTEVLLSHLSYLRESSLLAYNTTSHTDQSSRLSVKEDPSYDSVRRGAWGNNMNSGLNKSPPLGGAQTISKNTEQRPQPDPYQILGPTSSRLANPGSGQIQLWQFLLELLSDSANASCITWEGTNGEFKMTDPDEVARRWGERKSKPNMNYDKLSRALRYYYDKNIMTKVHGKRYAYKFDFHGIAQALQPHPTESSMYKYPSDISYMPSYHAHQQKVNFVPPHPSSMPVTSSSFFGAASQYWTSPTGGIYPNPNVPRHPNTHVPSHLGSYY
An outline of the steps:
(§1)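 Beads coated with glutathione captured GST-fused human transcription factors that had been expressed in yeast, and the factors were then given DNA barcodes and pooled with a tag-only sample. The pools were incubated with 200 nmole of a random double-stranded 16-mer DNA library in Tris/NaCl/DTT/glycerol buffer for 30 min at room temperature, washed, crosslinked with 0.1% formaldehyde and proximity-ligated with BsaI/T4 ligase at 37 °C for 1 h. PCR amplification and Illumina NextSeq500 sequencing came last. Binding signal is each hexamer's read frequency for a factor divided by its frequency for the tag-only sample.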

A further experiment has as its target T2, ELK1 (Homo sapiens, UniProt P19419 1-428).
T2 sequence: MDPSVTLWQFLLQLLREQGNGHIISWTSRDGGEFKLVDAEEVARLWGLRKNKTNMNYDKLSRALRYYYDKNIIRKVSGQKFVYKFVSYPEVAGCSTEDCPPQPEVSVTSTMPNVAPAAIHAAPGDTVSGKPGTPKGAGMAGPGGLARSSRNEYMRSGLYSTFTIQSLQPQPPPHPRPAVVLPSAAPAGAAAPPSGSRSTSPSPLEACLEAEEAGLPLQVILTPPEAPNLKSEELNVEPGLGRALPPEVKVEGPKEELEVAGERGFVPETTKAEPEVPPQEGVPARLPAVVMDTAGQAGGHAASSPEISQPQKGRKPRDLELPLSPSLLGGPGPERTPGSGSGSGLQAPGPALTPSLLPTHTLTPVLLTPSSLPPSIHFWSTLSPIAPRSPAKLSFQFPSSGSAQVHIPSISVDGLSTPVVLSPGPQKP
An outline of the steps:
as §1

A further experiment concerns the target T3, GABPA (Homo sapiens, UniProt Q06546 1-454).
T3 sequence: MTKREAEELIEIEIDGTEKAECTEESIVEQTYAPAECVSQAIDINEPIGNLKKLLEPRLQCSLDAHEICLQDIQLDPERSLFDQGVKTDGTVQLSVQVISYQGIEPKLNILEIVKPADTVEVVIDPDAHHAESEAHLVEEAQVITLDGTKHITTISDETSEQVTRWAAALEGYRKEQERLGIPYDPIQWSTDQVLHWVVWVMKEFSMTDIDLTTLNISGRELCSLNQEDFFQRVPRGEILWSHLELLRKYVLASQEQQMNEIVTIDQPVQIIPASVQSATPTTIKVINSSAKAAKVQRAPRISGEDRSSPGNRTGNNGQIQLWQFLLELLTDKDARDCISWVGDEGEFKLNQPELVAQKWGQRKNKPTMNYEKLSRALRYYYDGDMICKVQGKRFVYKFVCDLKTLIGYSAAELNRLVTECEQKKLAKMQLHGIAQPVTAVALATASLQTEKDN
In outline:
as §1

A further experiment has as its target T4, ERG (Homo sapiens, UniProt P11308 1-479).
T4 sequence: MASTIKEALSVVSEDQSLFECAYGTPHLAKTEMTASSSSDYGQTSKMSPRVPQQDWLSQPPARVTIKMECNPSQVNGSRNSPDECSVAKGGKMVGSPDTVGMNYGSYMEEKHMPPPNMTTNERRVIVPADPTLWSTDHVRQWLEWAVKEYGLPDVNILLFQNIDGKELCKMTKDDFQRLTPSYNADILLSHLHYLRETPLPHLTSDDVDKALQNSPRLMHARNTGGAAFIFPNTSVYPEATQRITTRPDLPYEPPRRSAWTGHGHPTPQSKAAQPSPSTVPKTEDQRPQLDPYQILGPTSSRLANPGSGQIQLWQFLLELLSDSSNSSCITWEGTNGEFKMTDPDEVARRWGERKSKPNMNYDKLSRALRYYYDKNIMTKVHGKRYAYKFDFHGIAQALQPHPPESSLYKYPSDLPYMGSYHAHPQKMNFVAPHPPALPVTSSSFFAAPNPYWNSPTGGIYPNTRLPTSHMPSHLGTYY
An outline of the steps:
as §1

Another experiment concerns the target ELF1 (Homo sapiens, UniProt P32519 1-619). An outline of the steps:
as §1

The target of the next experiment is T5, EHF (Homo sapiens, UniProt Q9NZC4 1-300).
T5 sequence: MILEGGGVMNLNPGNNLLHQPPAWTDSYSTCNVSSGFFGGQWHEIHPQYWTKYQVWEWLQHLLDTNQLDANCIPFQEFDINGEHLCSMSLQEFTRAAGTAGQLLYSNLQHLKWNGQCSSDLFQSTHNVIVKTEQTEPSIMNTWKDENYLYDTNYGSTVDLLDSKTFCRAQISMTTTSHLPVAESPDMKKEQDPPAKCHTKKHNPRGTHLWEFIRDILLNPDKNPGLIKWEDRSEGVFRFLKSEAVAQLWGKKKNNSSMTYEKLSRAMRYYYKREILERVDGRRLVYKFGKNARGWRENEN
In outline: as §1

The target of a further experiment is SPI1 (Homo sapiens, UniProt P17947 1-270). In outline:
as §1

A further experiment deals with SPIB (Homo sapiens, UniProt Q01892 1-262). An outline of the steps: as §1
A further experiment addresses T6, ELK3 (Homo sapiens, UniProt P41970 1-407).
T6 sequence: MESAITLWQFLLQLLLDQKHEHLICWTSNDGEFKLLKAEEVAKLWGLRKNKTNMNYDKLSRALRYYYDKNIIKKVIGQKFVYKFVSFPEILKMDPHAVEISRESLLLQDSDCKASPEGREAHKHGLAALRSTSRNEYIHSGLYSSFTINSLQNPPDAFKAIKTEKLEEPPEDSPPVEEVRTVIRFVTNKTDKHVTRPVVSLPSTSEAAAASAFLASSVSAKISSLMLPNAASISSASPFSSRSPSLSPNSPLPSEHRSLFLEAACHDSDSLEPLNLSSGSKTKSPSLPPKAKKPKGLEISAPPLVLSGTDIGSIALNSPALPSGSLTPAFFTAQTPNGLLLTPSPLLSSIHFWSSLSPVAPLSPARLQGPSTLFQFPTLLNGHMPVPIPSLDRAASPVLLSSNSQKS
In outline: as §1

Sequence of ELF1 (P32519 whole entry): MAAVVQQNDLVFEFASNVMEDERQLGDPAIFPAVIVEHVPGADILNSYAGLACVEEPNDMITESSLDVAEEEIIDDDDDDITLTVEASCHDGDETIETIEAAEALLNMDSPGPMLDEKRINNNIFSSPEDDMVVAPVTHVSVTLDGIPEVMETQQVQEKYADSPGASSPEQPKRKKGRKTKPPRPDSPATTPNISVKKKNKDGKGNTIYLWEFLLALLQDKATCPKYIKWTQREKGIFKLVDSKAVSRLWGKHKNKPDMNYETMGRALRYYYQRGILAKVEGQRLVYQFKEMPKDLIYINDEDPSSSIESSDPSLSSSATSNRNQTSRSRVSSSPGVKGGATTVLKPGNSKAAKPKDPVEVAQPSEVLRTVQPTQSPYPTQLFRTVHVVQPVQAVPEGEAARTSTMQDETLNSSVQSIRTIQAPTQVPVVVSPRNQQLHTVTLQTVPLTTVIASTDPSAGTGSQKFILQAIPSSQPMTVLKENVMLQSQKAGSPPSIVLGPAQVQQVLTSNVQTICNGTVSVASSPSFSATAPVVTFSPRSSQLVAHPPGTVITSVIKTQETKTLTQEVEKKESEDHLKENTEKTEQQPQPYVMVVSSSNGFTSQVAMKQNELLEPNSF
Sequence of SPIB (Q01892 whole entry): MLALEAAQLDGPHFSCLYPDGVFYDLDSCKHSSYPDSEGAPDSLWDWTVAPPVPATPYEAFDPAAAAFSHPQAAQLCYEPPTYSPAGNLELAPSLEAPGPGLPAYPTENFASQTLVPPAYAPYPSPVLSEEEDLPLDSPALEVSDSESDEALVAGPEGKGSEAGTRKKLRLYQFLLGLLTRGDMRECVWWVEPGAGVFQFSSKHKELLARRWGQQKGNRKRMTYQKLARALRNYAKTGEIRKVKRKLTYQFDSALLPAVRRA

With TTAACC, the binding signal was 1.2 fold enrichment (6-mer frequency, TF over GST control) with FLI1; 1.25 fold enrichment (6-mer frequency, TF over GST control) with ELK1; 1.18 fold enrichment (6-mer frequency, TF over GST control) in the experiment with GABPA; 1.21 fold enrichment (6-mer frequency, TF over GST control) with ERG; 1.31 fold enrichment (6-mer frequency, TF over GST control) with ELF1; 1.24 fold enrichment (6-mer frequency, TF over GST control) in the experiment with EHF. Moreover, the binding signal in the experiment with SPI1 was 1.23 fold enrichment (6-mer frequency, TF over GST control); with SPIB it was 1.33 fold enrichment (6-mer frequency, TF over GST control); with ELK3 it was 1.3 fold enrichment (6-mer frequency, TF over GST control).
TCCATG: the binding signal with FLI1 was 1.17 fold enrichment (6-mer frequency, TF over GST control); with ELK1, 1.18 fold enrichment (6-mer frequency, TF over GST control); with GABPA, 1.1 fold enrichment (6-mer frequency, TF over GST control); with ERG, 1.09 fold enrichment (6-mer frequency, TF over GST control); in the experiment with ELF1, 1.11 fold enrichment (6-mer frequency, TF over GST control); with EHF, 1.17 fold enrichment (6-mer frequency, TF over GST control). Moreover, the binding signal with SPI1 is 1.1 fold enrichment (6-mer frequency, TF over GST control); with SPIB, 1.13 fold enrichment (6-mer frequency, TF over GST control); with ELK3, 1.24 fold enrichment (6-mer frequency, TF over GST control).
Take TCTGCT: the binding signal is 1.26 fold enrichment (6-mer frequency, TF over GST control) with FLI1; 1.3 fold enrichment (6-mer frequency, TF over GST control) with ELK1; 1.33 fold enrichment (6-mer frequency, TF over GST control) with GABPA; 1.22 fold enrichment (6-mer frequency, TF over GST control) in the experiment with ERG; 1.45 fold enrichment (6-mer frequency, TF over GST control) with ELF1; 1.55 fold enrichment (6-mer frequency, TF over GST control) in the experiment with EHF. The binding signal is 1.27 fold enrichment (6-mer frequency, TF over GST control) in the experiment with SPI1; 1.22 fold enrichment (6-mer frequency, TF over GST control) with SPIB; 1.2 fold enrichment (6-mer frequency, TF over GST control) with ELK3.
For the sequence TAGCTC, the binding signal in the experiment with FLI1 is 1.17 fold enrichment (6-mer frequency, TF over GST control); in the experiment with ELK1, 1.13 fold enrichment (6-mer frequency, TF over GST control); in the experiment with GABPA it was 1.2 fold enrichment (6-mer frequency, TF over GST control); with ERG, 1.11 fold enrichment (6-mer frequency, TF over GST control); with ELF1, 1.18 fold enrichment (6-mer frequency, TF over GST control); with EHF, 1.25 fold enrichment (6-mer frequency, TF over GST control). Besides, the binding signal is 1.21 fold enrichment (6-mer frequency, TF over GST control) with SPI1; 1.05 fold enrichment (6-mer frequency, TF over GST control) with SPIB; 1.28 fold enrichment (6-mer frequency, TF over GST control) with ELK3.
With TATACG, the binding signal was 1.32 fold enrichment (6-mer frequency, TF over GST control) with FLI1; 1.31 fold enrichment (6-mer frequency, TF over GST control) in the experiment with ELK1; 1.3 fold enrichment (6-mer frequency, TF over GST control) with GABPA; 1.24 fold enrichment (6-mer frequency, TF over GST control) with ERG; 1.31 fold enrichment (6-mer frequency, TF over GST control) with ELF1; 1.2 fold enrichment (6-mer frequency, TF over GST control) in the experiment with EHF. Also, the binding signal with SPI1 was 1.2 fold enrichment (6-mer frequency, TF over GST control); with SPIB, 1.35 fold enrichment (6-mer frequency, TF over GST control); with ELK3, 1.22 fold enrichment (6-mer frequency, TF over GST control).
With CTATGC, the binding signal was 1.41 fold enrichment (6-mer frequency, TF over GST control) with FLI1; 1.56 fold enrichment (6-mer frequency, TF over GST control) in the experiment with ELK1; 1.53 fold enrichment (6-mer frequency, TF over GST control) in the experiment with GABPA; 1.39 fold enrichment (6-mer frequency, TF over GST control) with ERG; 1.47 fold enrichment (6-mer frequency, TF over GST control) with ELF1; 1.31 fold enrichment (6-mer frequency, TF over GST control) with EHF. Moreover, the binding signal was 1.38 fold enrichment (6-mer frequency, TF over GST control) in the experiment with SPI1; 1.48 fold enrichment (6-mer frequency, TF over GST control) with SPIB; 1.4 fold enrichment (6-mer frequency, TF over GST control) with ELK3.
Take CCCGTT: the binding signal in the experiment with FLI1 was 1.17 fold enrichment (6-mer frequency, TF over GST control); with ELK1, 1.08 fold enrichment (6-mer frequency, TF over GST control); with GABPA, 1.21 fold enrichment (6-mer frequency, TF over GST control); with ERG, 1.26 fold enrichment (6-mer frequency, TF over GST control); with ELF1, 1.12 fold enrichment (6-mer frequency, TF over GST control); in the experiment with EHF, 1.15 fold enrichment (6-mer frequency, TF over GST control). Further, the binding signal with SPI1 was 1.28 fold enrichment (6-mer frequency, TF over GST control); with SPIB, 1.19 fold enrichment (6-mer frequency, TF over GST control); with ELK3, 1.18 fold enrichment (6-mer frequency, TF over GST control).
TTATCG: the binding signal is 1.17 fold enrichment (6-mer frequency, TF over GST control) with FLI1; 1.28 fold enrichment (6-mer frequency, TF over GST control) with ELK1; 1.3 fold enrichment (6-mer frequency, TF over GST control) in the experiment with GABPA; 1.3 fold enrichment (6-mer frequency, TF over GST control) in the experiment with ERG; 1.25 fold enrichment (6-mer frequency, TF over GST control) with ELF1; 1.25 fold enrichment (6-mer frequency, TF over GST control) with EHF. Besides, the binding signal was 1.15 fold enrichment (6-mer frequency, TF over GST control) with SPI1; 1.13 fold enrichment (6-mer frequency, TF over GST control) with SPIB; 1.17 fold enrichment (6-mer frequency, TF over GST control) with ELK3.
